# Reference: PubChem BioAssay (NCI)
# About 79,000 compounds went through this panel and 15% of them were active in at least one assay; those are over-represented in the sample as a whole. A number with no mark means an inactive call. Activity calls are given as the source filed them. Rule as the data show it: active = growth inhibition above about 70%; inactive = the rest. *1 amine or outer side, *2 acyl side, *3 side chain or, on linkers, in order; H or OH if unused. Where a SMILES comes first, the peptide text is derived from it. Bridges are numbered along the chain shown (N, C = ends). [ ]: non-standard residue; d: D form. The star is where a group is joined. Fmoc = O=C(OCC1c2ccccc2-c2ccccc21)*; X9 = O=C(C(CCCCNO[*:3])N[*:1])[*:2]
# How the values were obtained:
# [1] = NCI Yeast Anticancer Drug Screen. Data for the rad50 strain (AID 155);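 also: 0% = growth of vehicle-only cultures of the same strain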; details: S. cerevisiae rad50 strain growth inhibition; at 50.0 µM; hits give high values
# Procedure, shortened: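 Cells are treated with compound, grown, and their growth is then scored against vehicle-only cultures of the same repair-deficient yeast strain.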
# [2] = NCI Yeast Anticancer Drug Screen. Data for the mec2-1 strain (AID 157); details: S. cerevisiae mec2-1 strain, at 50.0 µM, hits give high values
# Procedure, shortened: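 Using mec2-1 yeast: add compound, measure growth, express inhibition versus vehicle-treated cultures.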
# [3] = NCI Yeast Anticancer Drug Screen. Data for the sgs1 mgt1 strain (AID 161);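 also: 0% = growth of cultures given vehicle only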; details: S. cerevisiae sgs1 mgt1 strain, at 50.0 µM, hits give high values
# Procedure, shortened: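 Growth of a repair-deficient yeast mutant was monitored after compound treatment and expressed as inhibition relative to vehicle-treated cultures.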
# [4] = NCI Yeast Anticancer Drug Screen. Data for the cln2 rad14 strain (AID 165);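 also: 0% = growth equal to vehicle treated cultures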; details: S. cerevisiae cln2 rad14 strain, at 50.0 µM, hits give high values
# Procedure, shortened: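 Yeast strain cln2 rad14, bearing defects in cell cycle control and DNA repair, serves as the test system; values reflect growth inhibition compared with vehicle.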
# [5] = NCI Yeast Anticancer Drug Screen. Data for the bub3 strain (AID 167); details: S. cerevisiae bub3 mutant strain, at 50.0 µM, hits give high values
# Procedure, shortened: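 Part of a panel of yeast mutants defective in DNA damage repair or cell cycle regulation. Each strain is grown with compound, and inhibition is calculated relative to solvent-treated cultures.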
# [6] = NCI Yeast Anticancer Drug Screen. Data for the mlh1 rad18 strain (AID 175); details: S. cerevisiae mlh1 rad18 strain growth inhibition; at 50.0 µM; hits give high values
# Procedure, shortened: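 Steps: expose repair-defective yeast to compound; measure growth; express inhibition against vehicle-treated controls.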
SMILES,growth inhibition [1] [%],growth inhibition [2] [%],growth inhibition [3],growth inhibition [4] [%],growth inhibition [5] [%],growth inhibition [6] [%]
COc1cc(/C=N/NC(=O)C(=O)N/N=C/c2cc(OC)c(OC)c(OC)c2)cc(OC)c1OC,-20.4,-34.1,-24.7%,3.9,-20,-21.1
CN1C(=O)C(=O)OC1=C(c1ccccc1)c1ccccc1,2.9,-4.6,0.85%,-30.9,-17.6,-18.2
CCOC(=O)CN=c1nc(SC)sc2c(C(=O)OCC)nc(Sc3ccccc3)n12,1.25,-7.25,1.55%,13.6,-11.4,8.65
O=C(O)CCNCCO,-3.5,13.4,5.1%,-18.6,20.1,2.45
Cc1nn2c(C(=O)O)nnc2s1,-0.3,5.25,7.7%,-21.8,-16.6,-13.8
ClCCOc1ccc2ccccc2c1,13.4,-6.1,0.55%,4.05,0.5,12.1
COc1ccc(CCCc2cc3c(cc2OC)OCO3)cc1,5.6,-4.1,15.5%,-8.65,35.6,12.2
COc1cccc(NC(=O)NC(C)(C)C)c1,8.2,-16.1,1.2%,-42.1,-0.7,-0.05
Cc1ccc(S(=O)(=O)OC2C(C)(C)C(=O)C2(C)C)cc1,7.45,-2.15,-0.05%,-11.7,17.6,8.35
OC1C/C=C/CCCCC1 (centres undefined),-11,-5.75,-3.55%,1.95,3.3,-4.4
COC(=O)C1(CC(=O)C(c2ccccc2)c2ccccc2)NC(=S)NC(=O)C1C#N (centres undefined),5.6,4.65,-12.8%,-2.7,0.55,-8.9
O=C1NC(=S)SC1=C1CCCCC1,22.9,42.5,41.6%,34.5,37.9,28.2
CC(=O)c1cccc(N)c1,-26.9,-5.75,-20.4%,-23.3,-15.8,3.1
COc1cc2c(cc1OC)C(Cc1cc(Br)c(OC)c(OC)c1)=[N+](C)CC2,1.65,4.4,-12.4%,9.65,1.05,11.2
NC(=O)CNC(=O)C1CCCN1C(=O)C1CCCCNOC(=O)CCC(NC(=O)OCC2c3ccccc3-c3ccccc32)C(=O)NC(Cc2c[nH]c3ccccc23)C(=O)N1 (centres undefined) (Fmoc-EW[X9]PG-NH2; ester 1-3; configuration not given here),-16.5,-14.7,-22.2%,18.4,4.1,-6.35
COc1ccccc1C=NC12CC3CC(CC(C3)C1)C2,-29.2,-12.6,2.55%,1.9,-4.2,-16.6
O=c1[nH]cc(F)c(=O)n1-c1ccco1,42.6,67.5,79.8% (active),-0.55,52.2,34.9
Cc1ccc(-c2c(C#N)c(-c3ccccc3)n(NS(=O)(=O)c3ccccc3)c(=O)c2C#N)cc1,42.1,49.8,47.1%,51.2,49.6,51.1
O=NN(CCF)C(=O)N[C@H]1CCCC[C@H]1O,-15.7,-19.1,-27.1%,2.75,-15.9,1.45
CCCCCCCCCCCCCCCCNc1nc(=O)n(C2CC(O)C(COP(=O)(O)OC3CC(n4cc(F)c(=O)[nH]c4=O)OC3CO)O2)cc1F (centres undefined),-2.05,-6.05,-25.9%,0.95,-42.6,-31.6

SMILES,growth inhibition [1] [%],growth inhibition [2] [%],growth inhibition [3],growth inhibition [4] [%],growth inhibition [5] [%],growth inhibition [6] [%]
COc1ccc(-n2[nH]nc(C(N)=O)c2=O)cc1,7.6,-2.5,-33.4%,-22.6,-24.6,-65
CC(O)CN1CNC(=S)NC1 (centres undefined),-3.8,-39.3,-3.55%,8.75,-16.2,-7.25
CC(=O)OCC1OC(n2c(Br)nc3c(N)ncnc32)C2OC(C)(C)OC12 (centres undefined),14.3,6.2,16.4%,-2.7,1.3,-6.55
COc1ccccc1NC(=O)C(CC(C(=O)Nc1ccccc1OC)/C(C)=N/NC(=O)c1ccccc1O)/C(C)=N/NC(=O)c1ccccc1O (centres undefined),-27.8,-14.2,-28.2%,21.9,-3.55,-9.1
CN(C)c1ccc(/C=C2\CCOC2=O)cc1,38.1,11.8,14.3%,4.6,2.95,8.6
Cc1c(-c2ccccc2)nc(N(C)C)oc1=O,19,-5.05,-6.8%,-9,-16.2,-7.8
O=C(O)c1ccc2sc3ccccc3c(=O)c2c1,14.9,32.8,33.3%,-21.2,21.7,39
CC(=O)Nc1ccccc1C=O,-4.15,-7.95,3.75%,-15.3,-14.9,-5.55
Cc1cc(NCCN(C)C)nc(Nc2ccc(Cl)cc2)n1,50.8,19.4,31.6%,-13.9,10.9,54.8
CC(=O)Nc1nnnn1C,-3.05,-2.3,0.45%,-40.1,-1.9,-10.9
ClC1(Cl)C2CCOC21n1cnc2ccccc21 (centres undefined),11.8,-5.1,-8.3%,4.95,8.25,-11.2
COC(=O)/C(C#N)=C/c1ccc2c(c1)OCO2,12.4,7.65,16.1%,11.2,35.9,28.2
COc1ccccc1OCC(=O)O,23.6,0.2,-17.8%,-24.9,-11.9,23.2
Cc1nc(CO)cc(=O)[nH]1,19.6,-5.5,12.2%,9.85,-25.4,14.1
C=C1C2CC3CCC2C(OC(=O)c2ccccc2C(=O)O)C13 (centres undefined),-0.45,-11.2,1.4%,14.8,-2.2,-19.3
O=S(=O)(O)CC(NCc1ccccc1)c1ccccc1 (centres undefined),-28.9,-0.45,-19.6%,-36.9,13.8,-5
O=C(CCCCl)c1ccc(O)cc1,-29.4,-36,2.75%,11.8,-17.6,0.1
CNC(=O)OCC#CCOC(=O)NC,-17.5,-9.9,-23.2%,-4.85,-10.5,-25.1
COC(=O)CCSCC(N)C(=O)O (centres undefined),1.3,-2.95,-13.3%,-39.5,-0.95,-18.4
